# Data taken from the OligoGym collection.
# What was measured:
# Assay in all cases: pooled miR-30 sensor sort-seq; sequence = guide strand
# Conditions in all cases: shRNA
# MYO1D = target: MYO1D
# MYNN = target: MYNN
# MYO1F = target: MYO1F
# MYL4 = target: MYL4
# MYO1A = target: MYO1A
# MYST4 = target: MYST4
# NCSTN = target: NCSTN
# NLRP3 = target: NLRP3
# NMRAL1 = target: NMRAL1
# NMUR2 = target: NMUR2
# NODAL = target: NODAL
# NOL7 = target: NOL7
# NPBWR1 = target: NPBWR1
# NR4A3 = target: NR4A3
# NRGN = target: NRGN
# NR3C1 = target: NR3C1
# NPSR1 = target: NPSR1
# NTRK3 = target: NTRK3
# NUP54 = target: NUP54
# ODF3L1 = target: ODF3L1
# Further: reference of the scale not given here.
sequence,measurement,setting,value
TTGTTCTGAACCTCCTTGGAGT,sensor-assay potency score (higher = more potent),MYO1D,-0.407
TGCTTCTGTAGATCGCACCAAA,sensor-assay potency score (higher = more potent),MYNN,-1.32
TTCTGGAAGATCTCGAAGCCGT,sensor-assay potency score (higher = more potent),MYO1F,-0.863
TTATTTGTGCAACTTGTTCTAC,sensor-assay potency score (higher = more potent),MYNN,0.0284
TTCAAGAAACATTTCATCGGTG,sensor-assay potency score (higher = more potent),MYO1D,0.501
TTATGTATTCTCATGTGCCTTC,sensor-assay potency score (higher = more potent),MYNN,0.676
AAGTCTATCTTTACACTCTTGG,sensor-assay potency score (higher = more potent),MYL4,-0.446
TTGAGCACTGCCAAGTCGCCGA,sensor-assay potency score (higher = more potent),MYO1F,-0.541
TAACAGTGTGCACAATATCTTG,sensor-assay potency score (higher = more potent),MYNN,-1.2
TTCAAAACTGTTGTTGTCGAAG,sensor-assay potency score (higher = more potent),MYO1D,-0.485
TTGACCTCAACAATGTATCTGA,sensor-assay potency score (higher = more potent),MYNN,0.54
TTTGAGATGACTTTTTCGCTAA,sensor-assay potency score (higher = more potent),MYNN,-0.185
TTGAGATTGCTAGAAGTCGCAA,sensor-assay potency score (higher = more potent),MYNN,-0.134
TAAGACATCACCAGCTTGCTGG,sensor-assay potency score (higher = more potent),MYO1A,-0.216
TTGTTCTTGCTTCAGAACCAGC,sensor-assay potency score (higher = more potent),MYO1D,-1.43
TATCTTTACACTCTTGGGGTCA,sensor-assay potency score (higher = more potent),MYL4,-0.527
TTGATTCGATTCACTATCCAGT,sensor-assay potency score (higher = more potent),MYO1A,-0.284
TAGCACTTGTCGAATCTCCTCC,sensor-assay potency score (higher = more potent),MYO1A,0.419
TTCTCCTTGAACCTCACTGAGA,sensor-assay potency score (higher = more potent),MYO1A,-1.61
TAGATGTTCAACAACTTGTAAG,sensor-assay potency score (higher = more potent),MYO1D,-1.57
TTTCTGAAATCCATCAGCCTTC,sensor-assay potency score (higher = more potent),MYNN,-0.541
TCGATTATTATAATCTCGCAGA,sensor-assay potency score (higher = more potent),MYNN,-0.633
TTTTTGTAGCGTAGCTTGCTGT,sensor-assay potency score (higher = more potent),MYO1A,-0.784
TTGAGCTGCTTCACTAATCGGG,sensor-assay potency score (higher = more potent),MYO1A,0.105
TCTTGACATTCATCTCTTCAGG,sensor-assay potency score (higher = more potent),MYL4,-0.927
TTTCTCAACCATATCTGTCTTA,sensor-assay potency score (higher = more potent),MYO1D,0.187
TAGTAGAGAGCAATTCTGCTAT,sensor-assay potency score (higher = more potent),MYO1D,0.00249
TATTTCAGTATCATCATCCTGA,sensor-assay potency score (higher = more potent),MYST4,0.932
TTTTCGATTGTACTTTTGCAGG,sensor-assay potency score (higher = more potent),MYST4,-1.34
TTAAACAGGAGCAAGAAGCTTC,sensor-assay potency score (higher = more potent),NCSTN,-0.218
TATATCTTCCTCTCCACTGAGT,sensor-assay potency score (higher = more potent),NCSTN,-0.425
AAGCTGTAGAACTTCTCGCAGT,sensor-assay potency score (higher = more potent),NLRP3,-0.94
TTGAAGTCGATCATTAGCGTGG,sensor-assay potency score (higher = more potent),NLRP3,0.548
TAATTGGTCACGATGAAGGTGG,sensor-assay potency score (higher = more potent),NMRAL1,-0.074
TCGGGTCACCACTCGAACCTTG,sensor-assay potency score (higher = more potent),NMRAL1,-0.891
TTTGAATATTTGCATTCCCTTC,sensor-assay potency score (higher = more potent),NMUR2,-0.976
TAACGTTTCAGCAGACTCTGGA,sensor-assay potency score (higher = more potent),NODAL,1.03
TTCGTAGTCCTCAGGAGTCATC,sensor-assay potency score (higher = more potent),NMRAL1,-1.71
TTTCTTTAGTCTGAGTGCCATG,sensor-assay potency score (higher = more potent),NMUR2,-1.41
TACTCCTCGGCCGTGTGCCTGC,sensor-assay potency score (higher = more potent),NMRAL1,-0.836
TGGATCTTCTAGTTTCTGCTGG,sensor-assay potency score (higher = more potent),NMUR2,0.385
TAAAGAACTCATGCACTTGTGC,sensor-assay potency score (higher = more potent),NODAL,0.25
TTGGGGACCTATATCTTCGGTC,sensor-assay potency score (higher = more potent),NMUR2,-0.773
TAGTTTGTTCTTGACATCTGTT,sensor-assay potency score (higher = more potent),NMUR2,-0.227
TTATCCACATACAGCATGCTCA,sensor-assay potency score (higher = more potent),NODAL,-0.807
TTGACTGATTTTCTGCAGGGTC,sensor-assay potency score (higher = more potent),NMUR2,-0.256
TTAGTCTGTGAAGCTGTGGTTA,sensor-assay potency score (higher = more potent),NOL7,-0.246
TACTTCTGCACCTTGCAGCCTC,sensor-assay potency score (higher = more potent),NMRAL1,-0.418
TGTACTTTAACTTTCTTGGAGT,sensor-assay potency score (higher = more potent),NOL7,-0.613
TAGTCCTCAGGAGTCATCTTGG,sensor-assay potency score (higher = more potent),NMRAL1,-0.467
TCTGCCATTATCCACATACAGC,sensor-assay potency score (higher = more potent),NODAL,-1.71
TTCTGCACCTTGCAGCCTCAGC,sensor-assay potency score (higher = more potent),NMRAL1,-0.852
TTGGAGAATACATGAAAGCTAT,sensor-assay potency score (higher = more potent),NODAL,-0.351
TTGTTGACTGATTTTCTGCAGG,sensor-assay potency score (higher = more potent),NMUR2,-0.441
TTCAGTAAAGAGAACATCCAGC,sensor-assay potency score (higher = more potent),NODAL,0.203
AACTTATTTACAGTAGTCCTGT,sensor-assay potency score (higher = more potent),NOL7,-0.21
TTGGCATCGTGCACGACCTTGC,sensor-assay potency score (higher = more potent),NMRAL1,0.214
TTTATGGTGATCTAGGAGCACT,sensor-assay potency score (higher = more potent),NODAL,-0.921
TTTCTGACCATCCACCGTCTTT,sensor-assay potency score (higher = more potent),NOL7,-1.02
TTGTTCTTGACATCTGTTCACT,sensor-assay potency score (higher = more potent),NMUR2,-0.626
TTATTTACAGTAGTCCTGTTGG,sensor-assay potency score (higher = more potent),NOL7,-0.0686
TCCTTTGCTGCCTTCTTCCTAG,sensor-assay potency score (higher = more potent),NMRAL1,-1.25
TGGTGATCTAGGAGCACTCTGC,sensor-assay potency score (higher = more potent),NODAL,-1.24
ATGTATGCATGGTTGGTCGGAT,sensor-assay potency score (higher = more potent),NODAL,-0.818
TTGGTCACGATGAAGGTGGCGT,sensor-assay potency score (higher = more potent),NMRAL1,-0.0574
TGATCTAGGAGCACTCTGCCAT,sensor-assay potency score (higher = more potent),NODAL,-0.476
TTTGTCTTTCTTTAGTCTGAGT,sensor-assay potency score (higher = more potent),NMUR2,-1.1
TTGATGTTCTCCAGGCCGCTGT,sensor-assay potency score (higher = more potent),NMRAL1,-0.625
TTTCAGCAGACTCTGGATGTAT,sensor-assay potency score (higher = more potent),NODAL,-0.374
TTTGCTGCCTTCTTCCTAGGGT,sensor-assay potency score (higher = more potent),NMRAL1,0.121
TTCTTGACATCTGTTCACTAGA,sensor-assay potency score (higher = more potent),NMUR2,-0.341
TTGAACACAGCAGCCAGGGATT,sensor-assay potency score (higher = more potent),NMUR2,-1.59
TTGTACTTTAACTTTCTTGGAG,sensor-assay potency score (higher = more potent),NOL7,-0.0182
TACATGAGTTGTAAGAGCCATT,sensor-assay potency score (higher = more potent),NMUR2,-0.996
TGTCTTTATGGTGATCTAGGAG,sensor-assay potency score (higher = more potent),NODAL,-0.744
TAGAGGAAGGGGTTGAGGCAGC,sensor-assay potency score (higher = more potent),NPBWR1,0.0364
TCTTGTTGCATAGCTCTTCGAC,sensor-assay potency score (higher = more potent),NR4A3,-0.437
TTTGCATAAACAAGAGAGCTGG,sensor-assay potency score (higher = more potent),NRGN,-0.297
TTTAGCTGCGCACAGAACGAAA,sensor-assay potency score (higher = more potent),NRGN,-1.54
TGACTTATTATTGACAACGAAG,sensor-assay potency score (higher = more potent),NR3C1,-1.46
TCCAACACTGAGACACTTCTGA,sensor-assay potency score (higher = more potent),NR4A3,-0.139
TGTCTAGAATGTCGTCGTCCGG,sensor-assay potency score (higher = more potent),NRGN,-1.75
TAGAATATTGACACACTTGAAT,sensor-assay potency score (higher = more potent),NR3C1,-0.527
TAGAGCAGCACAACCTGCAAAT,sensor-assay potency score (higher = more potent),NPSR1,-0.941
TTACATTGGTCGTACATGCAGG,sensor-assay potency score (higher = more potent),NR3C1,-0.108
TTGAGCGTAGTCATGATCCTCC,sensor-assay potency score (higher = more potent),NR3C1,0.514
TCTTTATCTTCTTCCGCGCCAT,sensor-assay potency score (higher = more potent),NRGN,-0.595
TTCTTCTTTCTCCTCCATGTGG,sensor-assay potency score (higher = more potent),NPSR1,-0.829
TAAGTAATGTCTGATCTTCTTT,sensor-assay potency score (higher = more potent),NR4A3,-0.546
TAGAAAAAACTGTTCGACCAGG,sensor-assay potency score (higher = more potent),NR3C1,-0.371
TTGCATAAACAAGAGAGCTGGA,sensor-assay potency score (higher = more potent),NRGN,0.0661
TAATGTCTGATCTTCTTTGGGG,sensor-assay potency score (higher = more potent),NR4A3,0.115
TAGGGTTTTATAGAAGTCCATC,sensor-assay potency score (higher = more potent),NR3C1,-1.08
TTTATCTTCTTCCGCGCCATGT,sensor-assay potency score (higher = more potent),NRGN,-1.14
TTTTTCTGCACTGTTCTCTTGA,sensor-assay potency score (higher = more potent),NR4A3,0.598
TTCATCTATCAACAGGTCTGAT,sensor-assay potency score (higher = more potent),NR3C1,-0.68
TATCTGTACGGACAACTTCTTT,sensor-assay potency score (higher = more potent),NR4A3,-1
TTGAAGAAAACTTTACAGCTTC,sensor-assay potency score (higher = more potent),NR3C1,0.56
ATCGACAGTACTGACATCGGTT,sensor-assay potency score (higher = more potent),NR4A3,-0.324
TTTCTTTAAGTGAGTGTGCTTG,sensor-assay potency score (higher = more potent),NRGN,-0.361
TTGACAAAACCAGATCTCCATT,sensor-assay potency score (higher = more potent),NR3C1,-1.1
TTCAGGTTCAATAACCTCCAAC,sensor-assay potency score (higher = more potent),NR3C1,-0.915
TCGTCGTCCGGCTTGGAGCAGG,sensor-assay potency score (higher = more potent),NRGN,-0.878
TTTTCTTCGAATTTTATCGATG,sensor-assay potency score (higher = more potent),NR3C1,-1.06
TTTTAATCCAAATAGTTCGGAT,sensor-assay potency score (higher = more potent),NPSR1,-0.423
TTGCTTTTAATCCAAATAGTTC,sensor-assay potency score (higher = more potent),NPSR1,-1.33
TTTCAGTGCAAGCCACTGGGGA,sensor-assay potency score (higher = more potent),NPSR1,-0.49
TTGCATAGCTCTTCGACTCTCT,sensor-assay potency score (higher = more potent),NR4A3,0.177
TTGAAGTACATGGAGGTGCTGG,sensor-assay potency score (higher = more potent),NR4A3,-0.481
TGGTCTTTTAAACTGCTTGTGA,sensor-assay potency score (higher = more potent),NR4A3,-0.937
TTCACCTACAGCTACAGTCAGG,sensor-assay potency score (higher = more potent),NR3C1,-1.07
TATCTTCTTCCGCGCCATGTGG,sensor-assay potency score (higher = more potent),NRGN,-1.11
TAGAATGTCGTCGTCCGGCTTG,sensor-assay potency score (higher = more potent),NRGN,-0.236
TATTGTTCACATTCCAACCCAG,sensor-assay potency score (higher = more potent),NRGN,-0.138
TAAACTGCTTGTGATCTTGTTG,sensor-assay potency score (higher = more potent),NR4A3,-0.255
TCTAGAATGTCGTCGTCCGGCT,sensor-assay potency score (higher = more potent),NRGN,-0.833
TTTGTAGATCTCCTTGATGTTC,sensor-assay potency score (higher = more potent),NTRK3,-1.01
TTGACAGGTTTATATAACGCAA,sensor-assay potency score (higher = more potent),NTRK3,-0.787
TAACAGATCTGCATCTATGTAA,sensor-assay potency score (higher = more potent),NUP54,0.386
TAGCAGGGAGCAGCTCGGCTGA,sensor-assay potency score (higher = more potent),ODF3L1,-1.48
